The values that follow come from PubChem BioAssay (Tox21).

“And” between values parts separate entries of the source, which are not always exact repeats. Identical values can stand only once. Unmarked numbers belong to inactive results. Inconclusive results are not listed. The source made the active and inactive calls. Unless noted, calls come from the whole dose curve; as a rule, active = well fitted curve in the direction sought with a large enough effect in the repeat runs; inconclusive = weak or mixed curves; inactive = no such curve, though single readings can be large; an effect the other way counts as inactive or inconclusive.

The target of assay [1] is Thyrotropin-releasing hormone receptor (Homo sapiens) (UniProt P34981). In words: qHTS assay to identify small molecule agonists of the thyrotropin-releasing hormone receptor (TRHR) signaling pathway (AID 1346891; calls by dose curve; note: series mostly up to about 58 µM). In short, it runs like this: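 TRHR-expressing HEK293 cells were plated 18 h at 37 °C/5% CO2, loaded with calcium dye 2 h at 37 °C, then given compound in DMSO; fluorescence was read kinetically for 3 min at 1 s intervals.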

Assay [2] is described as follows: Caspase-3/7 induction in HepG2 cells by small molecules, qHTS assay (AID 1346978). Note: nearly all actives have a fitted effect of over 15% in size. A digest of the protocol: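 Wild-type HepG2 cells (2,000/well) were settled 5 h at 37 C, 5% CO2, then exposed to compounds in DMSO for 17 h. Caspase-3/7 activity was read by luminescence 30 min after adding Caspase-Glo 3/7 reagent at room temperature.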
The nature of assay [3]: Caspase-3/7 induction in CHO-K1 cells by small molecules, qHTS assay (AID 1346980). Note: nearly all actives have a fitted effect of over 15% in size. A digest of the protocol:
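Wild-type cells were seeded at 1,500 per well and settled 5 hr at 37 C, 5% CO2, then exposed to DMSO-dissolved compounds for 17 hr. Caspase-Glo 3/7 reagent was added, and luminescence was read after 30min at room temperature.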

The target of assay [4] is Cytochrome P450 2C9 (Homo sapiens) (UniProt P11712). Description: Cytochrome P450 Family 2 Subfamily C Member 9 (CYP2C9) small molecule antagonists: luciferase reporter qHTS assay (AID 1671198). Note: nearly all actives have a fitted effect of over 50% in size. Note: potency is the fitted concentration of half-maximal effect. In short, it runs like this: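 CYP2C9 activity was measured with a P450-Glo proluciferin substrate. Enzyme–substrate mix was held with compound for 10 min at room temperature, then NADPH regeneration solution was added for 1 h at 37C. Luciferin product was read as luminescence.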

Assay [5] addresses Cytochrome P450 1A2 (Homo sapiens) (UniProt P05177). Description: Cytochrome P450 Family 1 Subfamily A Member 2 (CYP1A2) small molecule antagonists: luciferase reporter qHTS assay (AID 1671199). Note: nearly all actives have a fitted effect of over 50% in size. Note: potency is the fitted concentration of half-maximal effect. A digest of the protocol: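 P450-Glo CYP1A2, 1536-well qHTS: enzyme/proluciferin substrate + cpd (DMSO), 10 min RT; NADPH regen, 1 h RT; detection reagent, 20 min; luminescence, RLU.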

Assay [6] concerns the target Voltage-gated inwardly rectifying potassium channel KCNH2 (Homo sapiens) (UniProt Q12809). In words: Human Ether-a-go-go-Related Gene (hERG) channel small molecule antagonists: fluorescence cell-based qHTS assay (AID 1671200). Note: nearly all actives have a fitted effect of over 50% in size. Note: potency is the fitted concentration of half-maximal effect. A digest of the protocol:
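U2OS cells expressing the channel were plated at 1000 cells/well, incubated overnight at 37 C, then loaded with FluxOR II thallium-sensitive dye for 1 h at room temperature in the dark, with a further 10 min at room temperature before stimulation.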

Assay [7] deals with Cytochrome P450 3A4 (Homo sapiens) (UniProt P08684). Description: Cytochrome P450 Family 3 Subfamily A Member 4 (CYP3A4) small molecule antagonists: luciferase reporter qHTS assay (AID 1671201). Note: nearly all actives have a fitted effect of over 50% in size. Note: potency is the fitted concentration of half-maximal effect. In short, it runs like this: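 P450-Glo CYP3A4 system with proluciferin substrate; compounds preincubated 10 min RT with enzyme-substrate mix, then NADPH regeneration added for 1 h RT. Detection reagent 20 min, luminescence read as relative luminescence units.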

A short description of assay [8]: Caspase-3/7 induction in HepG2 cells by small molecules, qHTS cell viability counter screen (AID 1346981). Note: nearly all actives have a fitted effect of over 30% in size. Note: potency is the fitted concentration of half-maximal effect. In short, it runs like this:
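HepG2, WT, 2,000 cells/well; 5 hr pre-incubation 37 C/5% CO2; compound pin-transferred from DMSO; 16 hr exposure; CellTiter-Fluor, 1 hr; fluorescence read.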

Assay [9] addresses Nuclear receptor subfamily 1 group I member 2 (Homo sapiens) (UniProt O75469). In words: Human pregnane X receptor (PXR) small molecule agonists, qHTS assay (AID 1346982). Note: nearly all actives have a fitted effect of over 35% in size. Note: potency is the fitted concentration of half-maximal effect. A digest of the protocol:
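Luciferase signal from ONE-Glo (30 min, room temperature) measured activation of hPXR-driven CYP3A4 reporter expression in PXR-Luc HepG2 cells treated with compounds for 24 hr at 37 C.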

The target in assay [10] is Cytochrome P450 2C19 (Homo sapiens) (UniProt P33261). Description: Cytochrome P450 Family 2 Subfamily C Member 19 (CYP2C19) small molecule antagonists: luciferase reporter qHTS assay (AID 1671197). Note: nearly all actives have a fitted effect of over 65% in size. Note: potency is the fitted concentration of half-maximal effect. In short, it runs like this: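 Relative luminescence units recorded 20 min after the detection reagent stopped a 1 h, 37C CYP2C19 reaction on proluciferin substrate, which was started by NADPH regeneration following 10 min room-temperature compound preincubation; ketoconazole positive control.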

Assay [11] can be described thus: Human pregnane X receptor (PXR) small molecule agonists, qHTS cell viability counter screen (AID 1346977). Note: nearly all actives have a fitted effect of over 50% in size. In short, it runs like this: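 PXR-Luc HepG2 cells in medium with 5% charcoal-stripped FBS were pre-incubated 5hr, then exposed to compounds for 24hr at 37C. Viability was read in the same wells by CellTiter-Fluor fluorescence, reagent added after 23hr with a 1hr incubation.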

Assay [12] is described as follows: Caspase-3/7 induction in CHO-K1 cells by small molecules, qHTS cell viability counter screen (AID 1346979). Note: nearly all actives have a fitted effect of over 35% in size. Note: potency is the fitted concentration of half-maximal effect. In short, it runs like this:
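Wild-type CHO-K1 cells were seeded at 1,500 per well, rested 5hr at 37 C, then exposed to compounds in DMSO. After 16hr, CellTiter-Fluor reagent was added and fluorescence read 1hr later as the viability measure.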

Assay [13] concerns the target Nuclear receptor subfamily 1 group I member 2 (Rattus norvegicus) (UniProt Q9R1A7). Description: Rat pregnane X receptor (rPXR) activation by small molecules, qHTS assay (AID 1346983). Note: nearly all actives have a fitted effect of over 20% in size. As to conditions: rPXR luciferase reporter cells, One-Glo luminescence, 24 h; max activation: active compounds read high. A digest of the protocol: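 Cell-based rPXR luciferase reporter assay, 2,000 cells per well, rested 5hr at 37 C before compound addition in DMSO, then 24 hr at 37 C. One-Glo reagent was added and luminescence read after 30 min at room temperature.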

The target in assay [14] is Nuclear receptor subfamily 1 group I member 2 (Homo sapiens) (UniProt O75469). In words: CYP3A4 induction through human pregnane X receptor (PXR) by small molecules, qHTS assay (AID 1346984). Note: nearly all actives have a fitted effect of over 40% in size. Note: potency is the fitted concentration of half-maximal effect. In short, it runs like this: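 Luminescence readout: luciferase signal after One-Glo (30 min, room temperature), following 3 h at 37C with 3uM final Luciferin-IPA P450 substrate. Cells were DPX-2 (HepG2, PXR/CYP3A4-luc co-transfected) dosed for 24 h.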

Assay [15] has the same target. Description: Human pregnane X receptor (PXR) activation by small molecules, qHTS assay (AID 1346985). Note: nearly all actives have a fitted effect of over 40% in size. Note: potency is the fitted concentration of half-maximal effect. A digest of the protocol: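 DPX-2 cells (HepG2 co-transfected with a PXR response element and a CYP3A4-promoter luciferase construct) were seeded at 2,000 per well, rested 5 hr at 37C, then exposed to DMSO-dissolved compounds for 24 hr. Activation was read as luciferase luminescence.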

For assay [16], the target named is Cytochrome P450 2D6 (Homo sapiens) (UniProt P10635). In words: Cytochrome P450 Family 2 Subfamily D Member 6 (CYP2D6) small molecule antagonists: luciferase reporter qHTS assay (AID 1671196). Note: nearly all actives have a fitted effect of over 50% in size. Note: potency is the fitted concentration of half-maximal effect. In short, it runs like this:
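Read-out is luminescence from luciferin formed by CYP2D6 turnover of a proluciferin substrate, recorded as relative luminescence units. Reactions ran 1 h at room temperature after NADPH regeneration solution was added.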
% is set by controls: 0 for no effect and ±100 for the full control effect.

Cytochrome P450 2C19 (Homo sapiens), sequence (P33261 whole entry, looked up): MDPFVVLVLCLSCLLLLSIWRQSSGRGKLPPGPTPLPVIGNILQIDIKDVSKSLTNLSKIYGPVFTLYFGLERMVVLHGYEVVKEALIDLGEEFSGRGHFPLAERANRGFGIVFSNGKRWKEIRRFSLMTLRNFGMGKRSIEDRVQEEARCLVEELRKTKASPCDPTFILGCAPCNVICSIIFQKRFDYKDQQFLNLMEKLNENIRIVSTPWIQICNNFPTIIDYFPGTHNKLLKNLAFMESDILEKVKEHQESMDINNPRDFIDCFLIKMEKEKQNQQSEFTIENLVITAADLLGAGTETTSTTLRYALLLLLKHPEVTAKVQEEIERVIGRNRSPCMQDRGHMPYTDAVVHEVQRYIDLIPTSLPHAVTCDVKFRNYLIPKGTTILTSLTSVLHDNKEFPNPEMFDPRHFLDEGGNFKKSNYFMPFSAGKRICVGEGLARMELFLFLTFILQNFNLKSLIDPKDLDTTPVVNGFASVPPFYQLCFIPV
Cytochrome P450 2C9 (Homo sapiens), sequence (P11712 whole entry, looked up): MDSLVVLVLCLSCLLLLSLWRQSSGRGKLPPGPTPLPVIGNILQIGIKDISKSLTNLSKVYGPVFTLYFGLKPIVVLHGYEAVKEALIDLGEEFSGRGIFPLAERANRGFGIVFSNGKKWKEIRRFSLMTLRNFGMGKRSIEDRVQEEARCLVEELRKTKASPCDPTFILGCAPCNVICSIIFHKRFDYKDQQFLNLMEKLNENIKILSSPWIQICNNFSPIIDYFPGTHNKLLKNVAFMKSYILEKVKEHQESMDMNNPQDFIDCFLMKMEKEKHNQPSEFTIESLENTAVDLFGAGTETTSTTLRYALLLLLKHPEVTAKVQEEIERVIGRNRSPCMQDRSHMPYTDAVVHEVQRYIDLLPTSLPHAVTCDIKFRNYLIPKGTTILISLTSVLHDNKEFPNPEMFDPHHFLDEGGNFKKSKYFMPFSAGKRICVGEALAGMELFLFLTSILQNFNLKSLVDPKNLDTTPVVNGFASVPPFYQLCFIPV
Cytochrome P450 3A4 (Homo sapiens), sequence (P08684 whole entry, looked up): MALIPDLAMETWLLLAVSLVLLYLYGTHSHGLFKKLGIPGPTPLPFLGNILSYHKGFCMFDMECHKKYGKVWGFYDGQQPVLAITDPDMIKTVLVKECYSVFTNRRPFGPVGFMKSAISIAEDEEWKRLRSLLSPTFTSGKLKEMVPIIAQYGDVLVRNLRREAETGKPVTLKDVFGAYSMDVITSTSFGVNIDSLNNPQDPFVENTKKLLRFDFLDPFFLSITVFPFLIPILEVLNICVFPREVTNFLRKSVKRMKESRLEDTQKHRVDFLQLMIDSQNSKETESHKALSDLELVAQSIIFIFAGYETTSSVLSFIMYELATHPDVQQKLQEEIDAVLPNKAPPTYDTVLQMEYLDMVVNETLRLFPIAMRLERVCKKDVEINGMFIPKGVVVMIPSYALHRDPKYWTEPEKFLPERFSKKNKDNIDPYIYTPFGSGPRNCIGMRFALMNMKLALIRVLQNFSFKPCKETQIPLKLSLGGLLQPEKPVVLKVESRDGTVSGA
Cytochrome P450 1A2 (Homo sapiens), sequence (P05177 whole entry, looked up): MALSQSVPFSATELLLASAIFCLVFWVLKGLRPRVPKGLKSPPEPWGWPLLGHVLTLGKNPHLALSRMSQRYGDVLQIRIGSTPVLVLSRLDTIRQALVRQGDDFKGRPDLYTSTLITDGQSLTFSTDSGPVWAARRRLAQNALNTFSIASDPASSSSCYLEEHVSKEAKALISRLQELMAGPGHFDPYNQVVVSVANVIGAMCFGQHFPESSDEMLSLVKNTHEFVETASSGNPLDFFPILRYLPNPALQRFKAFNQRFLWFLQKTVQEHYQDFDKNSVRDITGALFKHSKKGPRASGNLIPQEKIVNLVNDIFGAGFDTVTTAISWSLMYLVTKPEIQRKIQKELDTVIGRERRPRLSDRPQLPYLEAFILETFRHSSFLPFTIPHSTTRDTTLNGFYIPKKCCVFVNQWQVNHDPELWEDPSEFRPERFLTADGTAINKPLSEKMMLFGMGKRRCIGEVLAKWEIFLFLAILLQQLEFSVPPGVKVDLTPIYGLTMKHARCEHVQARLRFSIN
Thyrotropin-releasing hormone receptor (Homo sapiens), sequence (P34981 whole entry, looked up): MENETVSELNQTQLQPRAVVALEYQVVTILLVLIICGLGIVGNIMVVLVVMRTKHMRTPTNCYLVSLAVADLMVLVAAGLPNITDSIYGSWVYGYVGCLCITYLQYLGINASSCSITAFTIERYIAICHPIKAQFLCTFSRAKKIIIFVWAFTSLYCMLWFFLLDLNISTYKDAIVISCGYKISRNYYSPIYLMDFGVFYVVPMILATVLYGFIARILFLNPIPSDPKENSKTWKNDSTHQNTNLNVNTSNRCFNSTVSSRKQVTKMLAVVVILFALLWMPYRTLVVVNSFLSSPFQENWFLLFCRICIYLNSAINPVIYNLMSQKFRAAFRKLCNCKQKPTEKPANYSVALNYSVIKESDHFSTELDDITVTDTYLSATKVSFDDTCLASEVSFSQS
Nuclear receptor subfamily 1 group I member 2 (Homo sapiens), sequence (O75469 whole entry, looked up): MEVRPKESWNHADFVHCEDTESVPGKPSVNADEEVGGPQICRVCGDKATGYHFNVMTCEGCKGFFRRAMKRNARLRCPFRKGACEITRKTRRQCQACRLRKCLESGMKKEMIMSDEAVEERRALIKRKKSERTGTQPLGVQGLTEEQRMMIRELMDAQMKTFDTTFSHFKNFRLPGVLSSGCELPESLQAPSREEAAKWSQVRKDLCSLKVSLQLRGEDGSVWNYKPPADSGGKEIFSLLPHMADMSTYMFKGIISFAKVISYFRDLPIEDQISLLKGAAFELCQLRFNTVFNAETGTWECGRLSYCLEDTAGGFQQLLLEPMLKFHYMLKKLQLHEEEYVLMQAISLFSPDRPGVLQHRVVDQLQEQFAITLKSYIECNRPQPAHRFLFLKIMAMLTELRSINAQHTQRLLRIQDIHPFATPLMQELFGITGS
Cytochrome P450 2D6 (Homo sapiens), sequence (P10635 whole entry, looked up): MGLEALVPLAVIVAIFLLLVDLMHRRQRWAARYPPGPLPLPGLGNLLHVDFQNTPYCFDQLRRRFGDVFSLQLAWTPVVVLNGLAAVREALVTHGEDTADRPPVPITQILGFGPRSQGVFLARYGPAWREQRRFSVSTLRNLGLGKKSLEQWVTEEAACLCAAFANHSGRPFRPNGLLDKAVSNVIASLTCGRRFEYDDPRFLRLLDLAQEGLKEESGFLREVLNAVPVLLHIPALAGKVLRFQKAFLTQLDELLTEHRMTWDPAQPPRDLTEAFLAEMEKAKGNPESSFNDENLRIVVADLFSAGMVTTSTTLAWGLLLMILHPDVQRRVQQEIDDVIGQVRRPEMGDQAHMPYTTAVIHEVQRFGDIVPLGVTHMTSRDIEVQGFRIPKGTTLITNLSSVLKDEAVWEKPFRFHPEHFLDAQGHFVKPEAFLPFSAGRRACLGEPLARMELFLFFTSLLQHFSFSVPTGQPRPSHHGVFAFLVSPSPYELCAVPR
Voltage-gated inwardly rectifying potassium channel KCNH2 (Homo sapiens), sequence (Q12809 whole entry, looked up): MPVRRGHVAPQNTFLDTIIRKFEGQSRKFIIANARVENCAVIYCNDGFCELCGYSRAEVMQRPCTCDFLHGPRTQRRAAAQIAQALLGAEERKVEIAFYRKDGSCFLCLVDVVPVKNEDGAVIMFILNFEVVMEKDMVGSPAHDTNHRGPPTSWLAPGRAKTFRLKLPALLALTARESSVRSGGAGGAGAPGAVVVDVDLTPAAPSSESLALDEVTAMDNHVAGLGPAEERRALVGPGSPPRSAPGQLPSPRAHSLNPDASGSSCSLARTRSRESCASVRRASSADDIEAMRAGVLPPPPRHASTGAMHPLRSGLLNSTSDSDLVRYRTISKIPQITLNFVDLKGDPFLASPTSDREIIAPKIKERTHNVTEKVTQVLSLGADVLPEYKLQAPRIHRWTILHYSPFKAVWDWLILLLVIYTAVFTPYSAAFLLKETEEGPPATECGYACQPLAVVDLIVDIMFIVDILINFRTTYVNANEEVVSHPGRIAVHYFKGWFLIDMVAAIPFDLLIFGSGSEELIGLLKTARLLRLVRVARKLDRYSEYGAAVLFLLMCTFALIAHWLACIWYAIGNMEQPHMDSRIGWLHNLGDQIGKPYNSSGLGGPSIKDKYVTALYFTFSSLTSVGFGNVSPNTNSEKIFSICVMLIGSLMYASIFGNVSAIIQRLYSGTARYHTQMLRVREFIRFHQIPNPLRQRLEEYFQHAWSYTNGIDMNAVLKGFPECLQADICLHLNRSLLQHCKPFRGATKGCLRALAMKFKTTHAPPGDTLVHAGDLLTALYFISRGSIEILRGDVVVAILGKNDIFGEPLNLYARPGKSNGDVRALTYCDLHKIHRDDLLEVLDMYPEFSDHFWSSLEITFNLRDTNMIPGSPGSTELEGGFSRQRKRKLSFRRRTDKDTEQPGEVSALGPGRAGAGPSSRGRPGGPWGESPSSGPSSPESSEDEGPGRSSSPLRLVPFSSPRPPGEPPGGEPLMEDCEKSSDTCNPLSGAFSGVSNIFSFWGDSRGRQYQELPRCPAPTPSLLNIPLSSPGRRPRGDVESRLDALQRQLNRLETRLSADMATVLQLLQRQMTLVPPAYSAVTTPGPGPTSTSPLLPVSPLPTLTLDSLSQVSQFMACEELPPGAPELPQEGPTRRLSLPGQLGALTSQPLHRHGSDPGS
Nuclear receptor subfamily 1 group I member 2 (Rattus norvegicus), sequence (Q9R1A7 whole entry, looked up): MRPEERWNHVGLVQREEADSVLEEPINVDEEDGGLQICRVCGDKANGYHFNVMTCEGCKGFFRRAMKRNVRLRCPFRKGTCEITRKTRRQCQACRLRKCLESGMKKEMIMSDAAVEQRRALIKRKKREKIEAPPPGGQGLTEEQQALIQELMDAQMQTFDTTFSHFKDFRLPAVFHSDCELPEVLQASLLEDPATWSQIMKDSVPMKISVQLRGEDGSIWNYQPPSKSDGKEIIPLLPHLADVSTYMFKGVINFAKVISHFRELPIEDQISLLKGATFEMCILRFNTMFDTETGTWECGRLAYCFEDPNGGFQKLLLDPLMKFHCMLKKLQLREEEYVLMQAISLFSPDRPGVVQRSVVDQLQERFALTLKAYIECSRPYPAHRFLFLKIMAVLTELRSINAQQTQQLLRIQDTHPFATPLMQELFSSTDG

Consider `NC(=O)Cn1c(=O)cc(CCN2CCN(c3nccc4sccc34)CC2)c2ccc(F)cc21`, for which the Potency result in assay [1], in [2], in assay [5] and in [6] was “inactive” in each case. For the same compound, in assay [3], the call was inactive. In addition, the figures for the Potency in [4] and in assay [7] were 63.3 µM (active) and 5.64 µM (active), respectively.
For the compound `C/C=C/C=C/CCCCCCCO`, the Potency result in [1], in [2] and in [8] was “inactive” each time. The compound was classed as inactive in [3]. Besides, the Potency is 61.1 µM (active) in assay [9], 25.2 µM (active) in [10], 7.1 µM (active) in assay [4] and 15.9 µM (active) in [7].
Turning to `CC1CC(O)CC(C)(C)C1` (stereo not given), the Potency result in assay [11], in assay [2], in assay [12], in assay [8], in assay [9] and in [14] was “inactive” in each case. The Potency result in [15], in assay [10], in assay [4], in [6] and in assay [7] was “inactive” in each case. The result in assay [3] was inactive. In addition, in [13], the max activation is -0.957%.
As to `O=C(/C=C/c1ccccc1)OCCCc1ccccc1`, the Potency entry in [11], in [2], in assay [12], in assay [8], in [9] and in assay [16] was “inactive” throughout. In [7], the Potency entry was “inactive”. The outcome in assay [3] was inactive. Also, the results for the Potency in assay [10], in assay [4] and in [5] were 39.9 µM (active), 22.4 µM (active) and 12.6 µM (active), respectively.
`C=C(C)C(=O)OCCOC(=O)CC(C)=O`: the Potency result in [11], in assay [2], in [12], in assay [8], in assay [9] and in assay [16] was “inactive” in each case. Also, the Potency result in assay [10] and in [6] was “inactive” throughout. Further, the compound was classed as inactive in assay [3].
On to `Fc1c(F)c(F)c(Br)c(F)c1F`, for which the Potency result in assay [1], in assay [12], in assay [8], in [9], in assay [16] and in assay [4] was “inactive” each time. The Potency result in assay [6] and in [7] was “inactive” in each case. For the same compound, the compound was classed as inactive in assay [3].
As to `CO[C@H]1C=CO[C@@]2(C)Oc3c(C)c(O)c4c(O)c(c5c(c4c3C2=O)=NC2(CCN(CC(C)C)CC2)N=5)NC(=O)/C(C)=C\C=C/[C@H](C)[C@H](O)[C@@H](C)[C@@H](O)[C@@H](C)[C@H](OC(C)=O)[C@@H]1C`, the Potency result in assay [1] and in assay [6] was “inactive” in each case. In addition, the Potency in assay [12] is 53.3 µM (active); in assay [8], 30 µM (active); in assay [9], 5.98 µM (active); in [14], 0.501 µM (active); in assay [15] it was 0.158 µM (active); in assay [16], 39.1 µM (active). In addition, the Potency in [10] is 39.1 µM (active). Besides, the result in assay [3] was inactive. Besides, the max activation in assay [13] is -0.473%.
As for `CC1C2CC(CC2C2CCCC(O)C2)C1(C)C` (stereo not given), the Potency entry in [1], in assay [8], in assay [9] and in [16] was “inactive” in each case. Also, the Potency in assay [12] is 68.6 µM (active); in assay [10], 35.6 µM (active); in assay [4] it was 35.6 µM (active); in assay [6], 24.5 µM (active). Moreover, the compound was classed as inactive in assay [3].
For the compound `CCCOCCOCCO`, the Potency result in assay [11], in assay [2], in assay [12], in [8], in assay [9] and in assay [16] was “inactive” each time. Moreover, the Potency entry in assay [10], in [4], in [6] and in assay [7] was “inactive” in each case. For the same compound, the compound was classed as inactive in assay [3].
In the case of `CCC(=O)OC/C=C/c1ccccc1`, the Potency entry in [11], in assay [2], in assay [12], in assay [8], in assay [9] and in [16] was “inactive” throughout. Also, the Potency entry in assay [6] and in assay [7] was “inactive” throughout. In assay [3], the outcome was inactive. For the same compound, the Potency was 35.6 µM (active) and 71 µM (active) in assay [10]; 39.9 µM (active) in assay [4]; 63.3 µM (active) in assay [5].
